From PubChem BioAssay AID1210 (NMMLSC, 2008)
Active and inactive are the calls of the source.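 Rule for the calls: active = blocks over 70% of labeled estradiol binding at 10 µM, or over a set limit at 100 nM; inactive = the rest.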

The compounds below were run against Estrogen receptor beta (Homo sapiens) (UniProt Q92731) (assay: displacement of fluorescent estrogen from ERbeta – cell-based, Cos7 ERbeta-GFP, flow cytometry, primary screen (AID 1210;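 note: 0% = DMSO vehicle wells and 100% = complete loss of labeled estradiol signal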)). Details: fluorescent estrogen binding, at 10 µM, stronger effect = higher value.
Estrogen receptor beta (Homo sapiens), sequence (Q92731 whole entry, looked up): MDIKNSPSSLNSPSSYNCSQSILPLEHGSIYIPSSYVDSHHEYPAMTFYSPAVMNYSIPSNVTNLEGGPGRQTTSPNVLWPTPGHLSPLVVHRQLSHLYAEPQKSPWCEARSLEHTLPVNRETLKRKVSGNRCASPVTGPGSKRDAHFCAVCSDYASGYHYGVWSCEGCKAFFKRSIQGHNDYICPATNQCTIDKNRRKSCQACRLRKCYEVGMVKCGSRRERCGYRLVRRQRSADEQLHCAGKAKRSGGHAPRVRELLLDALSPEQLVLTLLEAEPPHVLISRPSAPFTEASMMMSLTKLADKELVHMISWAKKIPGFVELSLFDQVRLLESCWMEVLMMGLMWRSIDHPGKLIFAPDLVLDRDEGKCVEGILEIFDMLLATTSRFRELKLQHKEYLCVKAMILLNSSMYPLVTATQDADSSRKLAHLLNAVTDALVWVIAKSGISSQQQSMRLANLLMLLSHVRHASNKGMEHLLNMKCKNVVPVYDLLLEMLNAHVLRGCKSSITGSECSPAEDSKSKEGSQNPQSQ
For CCOc1ccccc1C1C(C#N)=C(N)Nc2onc(-c3ccccc3)c21 (stereo not drawn), the inhibition was 5% (inactive).
In the case of CCn1c(SCC(=O)c2ccc(O)c(O)c2)nnc1-c1ccccc1OC, the inhibition is reported as 58% (inactive).
For C=CCn1c(COc2cccc(C)c2)nnc1SCC(=O)NC(=O)NCc1ccco1, the inhibition was 31% (inactive).
With CCc1nc2sc3ccccc3c(=O)c2c(=O)n1Cc1ccco1 the inhibition was 46% (active).
In the case of COc1cccc2cc3c(=O)n(-c4ccccc4)nc-3oc12, the inhibition is reported as 70% (inactive).
In the case of Oc1ccc(-c2cn3cc(C(F)(F)F)ccc3n2)cc1, the inhibition is reported as 41% (inactive).
With COc1ccc(N=Cc2sc(O)c3ccccc23)cc1 the inhibition was 47% (inactive).
O=c1cc(CSc2nnc(-c3cccs3)n2Cc2ccccc2)nc2sc3ccccc3n12 was tested, and the inhibition was 54% (inactive).
For O=C(Nc1ccc2oc(-c3ccccc3F)nc2c1)c1cncc(Br)c1, the inhibition was 63% (inactive).
With COc1ccc(C)cc1-n1nnnc1SCC(=O)NC(=O)NCc1ccco1 the inhibition was 61% (inactive).
COc1cc(C2C(C#N)=C(N)Oc3cc(C)oc(=O)c32)cc2c1OCO2 (stereo not drawn) was tested, and the inhibition was 32% (inactive).
For COC(=O)c1ccccc1NC(=O)c1noc2c1CCC2, the inhibition was 38% (inactive).
In the case of Nc1ccc(-c2cc(-c3ccc(N)cc3)nc(-c3ccccc3)n2)cc1, the inhibition is reported as 43% (inactive).
In the case of Cc1ccc(Nc2nnc(SCC(=O)NCc3ccco3)s2)cc1, the inhibition is reported as 18% (inactive).
In the case of O=C(CCCn1c(=S)[nH]c2cc3c(cc2c1=O)OCO3)N1CCN(c2ccc(Cl)cc2)CC1, the inhibition is reported as 0% (inactive).
COc1cc2c(cc1O)CC[n+]1cc3c(OC)c(OC)ccc3cc1-2 was tested, and the inhibition was 25% (inactive).
For COCc1cc(=O)n2c(-c3ccc(C)cc3)n[nH]c2n1, the inhibition was 12% (inactive).
With COc1cccc(-c2nnc(NC(=O)Cc3cccs3)s2)c1 the inhibition was 30% (inactive).
For Cc1cccn2c(=O)c3cc(C(=O)O)n(C)c3nc12, the inhibition was 60% (inactive).
For CCSc1nc2c(cnn2-c2ccc(C)cc2)c(=O)[nH]1, the inhibition was 31% (inactive).
For O=C(Nc1sc2c(c1C(=O)O)CCC2)c1ccccc1, the inhibition was 46% (inactive).
With O=S(=O)(c1cccc(-c2cn3cccnc3n2)c1)N1CCCCCC1 the inhibition was 14% (inactive).
For Nc1ccc2nc3n(c(=O)c2c1)CCC3, the inhibition was 49% (inactive).
For CCc1ccc2[nH]c(=O)c(CN(Cc3ccc4c(c3)OCO4)C(=O)c3ccco3)cc2c1, the inhibition was 13% (inactive).
With O=c1cc(CSc2nnnn2-c2ccccc2)nc(Nc2ccc(F)cc2)[nH]1 the inhibition was 0% (inactive).
Oc1ccccc1N=Nc1nc(-c2ccccc2)c(-c2ccccc2)[nH]1 was tested, and the inhibition was 36% (inactive).
Cc1ccccc1NC(=O)CSc1nnc(-c2ccco2)c(-c2ccco2)n1 was tested, and the inhibition was 31% (inactive).
With Cc1cccc(N2CCN(C(=O)c3cc4c(=O)n(C)c5ccccc5c4n3C)CC2)c1C the inhibition was 46% (inactive).
For C=CCSC1=N/C(=C\C=C\c2ccco2)C(=O)S1, the inhibition was 24% (inactive).
In the case of O=C(Cc1cccs1)Nc1nnc(Cc2ccccc2)s1, the inhibition is reported as 18% (inactive).
For CCOC(=O)c1c(C)oc2c1c(C=NC1CCS(=O)(=O)C1)c(O)c1ccccc12 (stereo not drawn), the inhibition was 38% (inactive).
In the case of CCc1ccc2[nH]c(=O)c(C3C(C#N)=C(N)Oc4c3ccc3cccnc43)cc2c1 (stereo not drawn), the inhibition is reported as 23% (inactive).
In the case of O=C(O)C1CSC(c2coc3ccccc3c2=O)N1 (stereo not drawn), the inhibition is reported as 26% (inactive).
Oc1ccc(-c2cn3c(n2)SCC3)cc1O was tested, and the inhibition was 33% (inactive).
COc1ccc(NC(=O)C(c2ccccc2)N(C)C(=O)c2ccc(=O)[nH]c2)cc1 (stereo not drawn) was tested, and the inhibition was 17% (inactive).
With Cn1c(SCC(=O)Nc2sccc2C#N)nnc1-c1ccccc1 the inhibition was 12% (inactive).
In the case of Cc1ccc(-c2nn(-c3ccccc3)cc2/C=N/NC(=O)c2ccc(Br)o2)cc1, the inhibition is reported as 38% (inactive).
With CC(C)(C)c1nnc2sc(SC/C(O)=C(\C#N)c3nc4ccccc4[nH]3)nn2c1=O the inhibition was 31% (inactive).
For COc1cc(-c2nc3ccccn3c2/N=C/c2ccccc2)ccc1O, the inhibition was 54% (inactive).

Same assay, conditions: fluorescent estrogen binding, ligand binding inhibition, at 0.1 µM, stronger effect = higher value
CCOc1ccccc1C1C(C#N)=C(N)Nc2onc(-c3ccccc3)c21 (stereo not drawn) showed an inhibition of 38%.
For CCn1c(SCC(=O)c2ccc(O)c(O)c2)nnc1-c1ccccc1OC, the inhibition was 3%.
C=CCn1c(COc2cccc(C)c2)nnc1SCC(=O)NC(=O)NCc1ccco1 gave an inhibition of 47%.
CCc1nc2sc3ccccc3c(=O)c2c(=O)n1Cc1ccco1 gave an inhibition of 66%.
COc1cccc2cc3c(=O)n(-c4ccccc4)nc-3oc12 was tested, and the inhibition was 12%.
Oc1ccc(-c2cn3cc(C(F)(F)F)ccc3n2)cc1 was tested, and the inhibition was 10%.
For COc1ccc(N=Cc2sc(O)c3ccccc23)cc1, the inhibition was 22%.
With O=c1cc(CSc2nnc(-c3cccs3)n2Cc2ccccc2)nc2sc3ccccc3n12 the inhibition was 26%.
In the case of O=C(Nc1ccc2oc(-c3ccccc3F)nc2c1)c1cncc(Br)c1, the inhibition is reported as 25%.
COc1ccc(C)cc1-n1nnnc1SCC(=O)NC(=O)NCc1ccco1 gave an inhibition of 12%.
Compound COc1cc(C2C(C#N)=C(N)Oc3cc(C)oc(=O)c32)cc2c1OCO2 (stereo not drawn) has an inhibition of 46%.
In the case of COC(=O)c1ccccc1NC(=O)c1noc2c1CCC2, the inhibition is reported as 26%.
For Nc1ccc(-c2cc(-c3ccc(N)cc3)nc(-c3ccccc3)n2)cc1, the inhibition was 29%.
Work on Cc1ccc(Nc2nnc(SCC(=O)NCc3ccco3)s2)cc1 yielded an inhibition of 18%.
O=C(CCCn1c(=S)[nH]c2cc3c(cc2c1=O)OCO3)N1CCN(c2ccc(Cl)cc2)CC1 gave an inhibition of 56%.
For COc1cc2c(cc1O)CC[n+]1cc3c(OC)c(OC)ccc3cc1-2, the inhibition was 23%.
For COCc1cc(=O)n2c(-c3ccc(C)cc3)n[nH]c2n1, the inhibition was 39%.
COc1cccc(-c2nnc(NC(=O)Cc3cccs3)s2)c1 showed an inhibition of 47%.
Cc1cccn2c(=O)c3cc(C(=O)O)n(C)c3nc12 gave an inhibition of 11%.
CCSc1nc2c(cnn2-c2ccc(C)cc2)c(=O)[nH]1 showed an inhibition of 29%.
For O=C(Nc1sc2c(c1C(=O)O)CCC2)c1ccccc1, the inhibition was 35%.
Compound O=S(=O)(c1cccc(-c2cn3cccnc3n2)c1)N1CCCCCC1 has an inhibition of 17%.
Nc1ccc2nc3n(c(=O)c2c1)CCC3 showed an inhibition of 9%.
CCc1ccc2[nH]c(=O)c(CN(Cc3ccc4c(c3)OCO4)C(=O)c3ccco3)cc2c1 gave an inhibition of 6%.
Work on O=c1cc(CSc2nnnn2-c2ccccc2)nc(Nc2ccc(F)cc2)[nH]1 yielded an inhibition of 25%.
With Oc1ccccc1N=Nc1nc(-c2ccccc2)c(-c2ccccc2)[nH]1 the inhibition was 36%.
For Cc1ccccc1NC(=O)CSc1nnc(-c2ccco2)c(-c2ccco2)n1, the inhibition was 27%.
Cc1cccc(N2CCN(C(=O)c3cc4c(=O)n(C)c5ccccc5c4n3C)CC2)c1C gave an inhibition of 27%.
Work on C=CCSC1=N/C(=C\C=C\c2ccco2)C(=O)S1 yielded an inhibition of 1%.
Work on O=C(Cc1cccs1)Nc1nnc(Cc2ccccc2)s1 yielded an inhibition of 29%.
Work on CCOC(=O)c1c(C)oc2c1c(C=NC1CCS(=O)(=O)C1)c(O)c1ccccc12 (stereo not drawn) yielded an inhibition of 11%.
For CCc1ccc2[nH]c(=O)c(C3C(C#N)=C(N)Oc4c3ccc3cccnc43)cc2c1 (stereo not drawn), the inhibition was 36%.
O=C(O)C1CSC(c2coc3ccccc3c2=O)N1 (stereo not drawn) gave an inhibition of 46%.
With Oc1ccc(-c2cn3c(n2)SCC3)cc1O the inhibition was 22%.
COc1ccc(NC(=O)C(c2ccccc2)N(C)C(=O)c2ccc(=O)[nH]c2)cc1 (stereo not drawn) gave an inhibition of 56%.
Cn1c(SCC(=O)Nc2sccc2C#N)nnc1-c1ccccc1 showed an inhibition of 13%.
For Cc1ccc(-c2nn(-c3ccccc3)cc2/C=N/NC(=O)c2ccc(Br)o2)cc1, the inhibition was 58%.
CC(C)(C)c1nnc2sc(SC/C(O)=C(\C#N)c3nc4ccccc4[nH]3)nn2c1=O was tested, and the inhibition was 15%.
With COc1cc(-c2nc3ccccn3c2/N=C/c2ccccc2)ccc1O the inhibition was 9%.
